From PubChem
Methyltransferases: Primary Screen for Target Class Profiling of Small Molecule Inhibitors of Methyltransferases. calls only at 40 µM. purified enzyme, MTase-Glo SAH luminescence; stronger effect = lower value. 3.9% of 25,000 active. AID 1745853, 2022; call rule not given here
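Each enzyme was reacted with SAM and its substrate, with compounds tested once at 40 uM; SAH formed was read by MTase-Glo luminescence.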
Numbers without * were called inactive. This is one part of a sample in which hits are shown more often than they occur. % is set by controls: 0 for no effect and ±100 for the full control effect.

`CCc1nc(NC(=O)Cn2nc3c(cc2=O)CCCC3)sc1C` gave Methyltransferases inactive.
For CCCC1c2ccc(C)n2CCN1C(=O)Nc1ccccc1C(F)(F)F (configuration not stated) the results were Methyltransferases inactive.
`O=C(Cc1ccccc1)Nc1ccc2n(c1=O)C[C@H]1C[C@@H]2CN(S(=O)(=O)c2ccc(Cl)cc2)C1` gave Methyltransferases inactive.
CCOC(=O)c1cc2n(n1)CC(C)(C(=O)NC1CCCCCC1)N(c1cccc(Cl)c1)C2=O (configuration not stated) was read as Methyltransferases inactive.
Screening CC(C)C1(O)C=C2C(=O)CC3C(C)(C(=O)O)CCCC3(C)C2CC1 (configuration not stated) returned Methyltransferases inactive.
For Cn1c2c(c3ccccc31)C(C(=O)NCc1ccccc1)N(c1ccc(Cl)cc1)C(=O)CS2 (configuration not stated) the results were Methyltransferases inactive.
Fc1cccc(-c2nnn3c2nc(NCc2ccc4c(c2)OCO4)c2cc(Cl)ccc23)c1 was read as Methyltransferases inactive.
Screening C=C(CCO[C@@H]1O[C@H](CO)[C@@H](O)[C@H](O)[C@H]1O)C(=O)O returned Methyltransferases inactive.
For COc1cc(/C=C/c2cn(-c3ccc(C(=O)O)cc3)nc2/C=C/c2ccc(O)c(OC)c2)ccc1O the results were Methyltransferases active.
CCOC(=O)c1cnc2ccc(-c3cncc(NS(=O)(=O)c4ccccc4)c3)cn12 was read as Methyltransferases active.
`COc1cc(C2Oc3c(OC)cc(/C=C/C(=O)OC4CC(O)(C(=O)O)CC(O)C4O)cc3C2CO)ccc1O` (configuration not stated) gave Methyltransferases active.
CC(C)c1ccc(NC(=O)c2ncn3c2C(=O)N(C2CC2)C(C)(C(=O)NCc2ccc(F)cc2)C3)cc1 (configuration not stated) was read as Methyltransferases inactive.
`CCC(C)NC(=O)c1ccc2c(=O)n(CCC(C)C)c3nn(C)c(=O)n3c2c1` (configuration not stated) gave Methyltransferases inactive.
Screening COc1ccc(N(C(=O)Nc2c(C)cccc2C)c2cc(Nc3ccc(N4CCN(C)CC4)cc3)ncn2)c(OC)c1 returned Methyltransferases active.
CCCn1c(=O)c2ccc(C(=O)NC3CCCC3)cc2n2c(SCC(N)=O)nnc12 was read as Methyltransferases inactive.
`COc1ccc(CCNC(=O)CN(C)S(=O)(=O)c2ccc3[nH]c4c(c3c2)CCCC4)cc1OC` gave Methyltransferases inactive.
COc1ccc(-c2nnc3n2CCN(C(=O)c2ccc(Cl)nc2)C3)cc1 was read as Methyltransferases inactive.
`COCCC1(N(C)C)CCN(S(=O)(=O)c2cccc(OC)c2)CC1` gave Methyltransferases inactive.
Cc1ccc(Cl)cc1Nc1nn2c(=O)c3ccc(C(=O)NCCCOC(C)C)cc3nc2s1 was read as Methyltransferases inactive.
Screening CCCC1(CO)CCCN(Cc2cnn(-c3cccc(F)c3)c2)C1 (configuration not stated) returned Methyltransferases inactive.
`COc1cc(OC)cc(C(=O)Nc2ccc(Cl)c(-c3nc4ccc(N(C)C)cc4[nH]3)c2)c1` gave Methyltransferases active.
Screening CCCn1c(=O)c2cc(Cl)ccc2n2c(SCc3ccccc3F)nnc12 returned Methyltransferases inactive.
Screening CCCn1c(=O)c2ccccc2n2c(=O)n(CC(=O)Nc3cc(C)cc(C)c3)nc12 returned Methyltransferases inactive.
Screening COC(=O)c1ncn2c1C(=O)N(Cc1ccc(OC(C)C)cc1)C(C)(C(=O)NCc1ccccc1)C2 (configuration not stated) returned Methyltransferases inactive.
COC(=O)c1ncn2c1C(=O)N(CCCOC(C)C)C(C)(C(=O)NC1CCCCCC1)C2 (configuration not stated) was read as Methyltransferases inactive.
`CC1(C(=O)NC2CCCCCC2)Cn2c(cc3ccccc32)C(=O)N1Cc1cccs1` (configuration not stated) gave Methyltransferases inactive.
For COc1ccccc1CNC(=O)C1(C)Cn2nc(-c3ccccc3)cc2C(=O)N1Cc1ccccc1Cl (configuration not stated) the results were Methyltransferases inactive.
For CC(C)n1c(=O)c2ccc(C(=O)NC3CCCC3)cc2n2c(=O)n(Cc3ccc(F)cc3)nc12 the results were Methyltransferases inactive.
For CC1(C)CCCC2(C)C1C(O)C=C(CO)C2(O)CO (configuration not stated) the results were Methyltransferases inactive.
Screening C[C@@H]1O[C@@H](O[C@H]2[C@H](O[C@H]3[C@H](O[C@H]4CC[C@@]5(C)C(CC[C@]6(C)C5CC=C5[C@@H]7CC(C)(C(=O)O)C[C@@H](O)[C@]7(C)CC[C@]56C)[C@@]4(C)CO)O[C@H](C(=O)O)[C@@H](O)[C@@H]3O)O[C@H](CO)[C@H](O)[C@@H]2O)[C@H](O)[C@H](O)[C@H]1O (some centres not stated) returned Methyltransferases inactive.
For Cc1ccc2c(c1)c1c(n2CCc2ccc(C)nc2)CCN(C)C1 the results were Methyltransferases active.
Screening CC(CN(C)C)CN1c2ccccc2CCc2ccccc21 (configuration not stated) returned Methyltransferases inactive.
